This is a sample that favours compounds with a hit; in the whole collection about 2.4% have one here.
INS-1E GSIS act: primary screen for activators of insulin secretion dependent on glucose, INS-1E cells, GLuc reporter luminescence | INS-1E GLuc reporter insulin secretion, 2-3 h | activation, % at 16.6 µM | 370,000 tested, 0.61% active | AID 743287;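 active = lowest replicate activation of at least 40%, so every replicate reaches that level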;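 note: 0% = median of neutral control wells and 100% = median of IBMX positive control wells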
MITF act: activators of MITF-driven TRPM1 promoter activity in SK-MEL-5 cells. SK-MEL-5 TRPM1-promoter luciferase, 24 h; % of positive control, neutral wells = 0. 300,000 tested, 0.75% active. AID 588334. activation, % at 12.5 µM;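 active = mean activation of at least 80% with every replicate also reaching 80%; inconclusive = mean reaches 80% but some replicate falls short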;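 note: 0% = neutral control wells and 100% = parthenolide positive control wells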
Wnt act: activates Wnt/beta-catenin signaling in a reporter cell assay; activation, % at 9.35 µM; activator, plate reader; 300,000 tested, 1.2% active; in the data active = activation above about 30%, passing the limit was not always enough; inconclusive = no clear call, values can overlap the other calls;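 note: 0% = neutral control wells and 100% = positive control wells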
NSD2 HMT inh: NSD2 (human) methyltransferase inhibition | O96028 | NSD2 peptide methylation, AlphaScreen, 120 min | inhibition, % at 12.5 µM | 310,000 tested, 0.54% active
Target sequence (O96028 whole entry, looked up): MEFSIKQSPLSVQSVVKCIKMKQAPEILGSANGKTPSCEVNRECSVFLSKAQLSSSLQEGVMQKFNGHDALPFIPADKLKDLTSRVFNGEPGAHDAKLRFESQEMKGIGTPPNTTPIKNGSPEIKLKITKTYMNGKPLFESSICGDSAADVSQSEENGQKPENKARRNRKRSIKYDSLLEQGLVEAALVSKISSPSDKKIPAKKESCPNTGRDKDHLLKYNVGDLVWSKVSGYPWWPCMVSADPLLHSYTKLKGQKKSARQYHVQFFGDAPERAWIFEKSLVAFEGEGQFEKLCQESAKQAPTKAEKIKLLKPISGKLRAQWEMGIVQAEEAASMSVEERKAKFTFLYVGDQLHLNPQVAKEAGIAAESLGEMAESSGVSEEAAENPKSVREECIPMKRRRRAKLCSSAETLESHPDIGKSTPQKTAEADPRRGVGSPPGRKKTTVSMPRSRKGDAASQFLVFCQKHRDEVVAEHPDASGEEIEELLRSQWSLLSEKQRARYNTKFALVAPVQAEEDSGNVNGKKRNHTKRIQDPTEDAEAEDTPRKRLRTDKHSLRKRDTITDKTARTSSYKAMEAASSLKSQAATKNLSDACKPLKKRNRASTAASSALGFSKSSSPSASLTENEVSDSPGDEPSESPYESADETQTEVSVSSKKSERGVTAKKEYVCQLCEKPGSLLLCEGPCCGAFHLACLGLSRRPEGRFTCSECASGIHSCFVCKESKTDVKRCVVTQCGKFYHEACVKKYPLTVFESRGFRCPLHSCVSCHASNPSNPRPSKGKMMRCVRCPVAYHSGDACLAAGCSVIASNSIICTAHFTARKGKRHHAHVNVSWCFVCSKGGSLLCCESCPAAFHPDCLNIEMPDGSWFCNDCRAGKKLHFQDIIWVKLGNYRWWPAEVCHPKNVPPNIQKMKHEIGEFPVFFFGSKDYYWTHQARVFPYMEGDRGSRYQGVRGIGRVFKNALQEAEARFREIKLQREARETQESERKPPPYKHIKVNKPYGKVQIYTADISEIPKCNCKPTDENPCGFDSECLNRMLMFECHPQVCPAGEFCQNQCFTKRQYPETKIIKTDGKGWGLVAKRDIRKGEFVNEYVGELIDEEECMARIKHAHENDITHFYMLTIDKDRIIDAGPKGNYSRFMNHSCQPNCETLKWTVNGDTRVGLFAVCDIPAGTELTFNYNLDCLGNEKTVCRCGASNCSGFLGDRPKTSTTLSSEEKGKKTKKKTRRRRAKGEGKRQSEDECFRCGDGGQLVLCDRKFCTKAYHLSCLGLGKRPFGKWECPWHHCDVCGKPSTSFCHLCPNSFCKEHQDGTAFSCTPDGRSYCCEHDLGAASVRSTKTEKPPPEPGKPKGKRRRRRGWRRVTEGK
DYRK1A inh: inhibitors of rat Dyrk1A kinase. ADP-Glo luminescence, NFATc1 peptide. 310,000 tested, 0.43% active. Q63470. AID 504441. inhibition, % at 12.5 µM;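 note: plate controls were vehicle with enzyme for no effect and no enzyme for full effect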
miR-122 sensor: inhibitors of miR-122 in Huh7 cells; Huh7 miR-122 Renilla luciferase sensor, 48 h; neutral wells = 0, positive control = 100; activation (reporter increase), % at 12.5 µM; 340,000 tested, 0.3% active;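 active = mean replicate activation score at least 90 and every replicate individually at or above 90; inconclusive = only one of the two criteria met; inactive = neither criterion met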;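 note: higher luciferase means less miR-122 activity so hits act as miR-122 inhibitors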
* = called active by the depositor; ? = inconclusive; nt = no result shown; ! = repeats disagree; [ ] = dose if it differs, or a comment. Cut-off read from the data, not from the text of the source, unless noted: active = inhibition above about 50%; inactive = the rest.

SMILES | INS-1E GSIS act | MITF act | Wnt act | NSD2 HMT inh | DYRK1A inh | miR-122 sensor
C[C@@H]1CN([C@@H](C)CO)C(=O)c2cc(NS(C)(=O)=O)ccc2O[C@@H]1CN(C)CC1CC1 | 32 | nt | nt | nt | nt | nt
Cc1ccccc1Nc1sc(C(=O)Nc2cccc(Cl)c2)c(N)c1C(N)=O | 5 | 17 | 52* | -2 | -5 | nt
COc1cc2cnc(Cl)nc2cc1OC | 61* | -5 | nt | nt | 2 | -10
CC1CCc2c(C(=O)Nc3ccccn3)csc2C1 (stereo not drawn) | 4 | 75 | 52* | 0 | -4 | nt
O=C(COC(=O)c1cccs1)NC1CC1 | nt | nt | nt | -1 | nt | nt
CC(C)(C(=O)N1CCC1(C)C(=O)NS(=O)(=O)c1cccc(Cl)c1)c1ccccc1 (stereo not drawn) | 41* | nt | -1 | 1 | nt | 22
COc1cccc(-c2nc(CS(=O)(=O)CC(=O)NCCC(C)C)c(C)o2)c1 | nt | -7 | 38* | nt | 0 | 0
C[C@H]1CN([C@@H](C)CO)C(=O)c2cccc(NS(=O)(=O)c3ccc(F)cc3)c2O[C@H]1CN(C)C(=O)Nc1ccc(C(F)(F)F)cc1 | -11 | nt | nt | nt | nt | 31[16.7 µM]
Cc1ccc(N(C(=O)c2ccc(S(=O)(=O)N3CCOCC3)cc2)C2C=CS(=O)(=O)C2)cc1 (stereo not drawn) | 1 | 0 | -1 | -1 | -4 | -8
CCOC(=S)SCC(=O)Nc1nccs1 | nt | -5 | 0 | -3 | nt | nt
O=c1cc(-c2ccc(O)cc2)oc2c1ccc1ccccc12 | 19 | 44 | 1 | -2 | nt | nt
COCC(=O)N1CCCCN2[C@H](CO)[C@H](c3ccc(C#Cc4ccccc4)cc3)[C@H]2C1 | 8 | nt | nt | nt | nt | -2[16.7 µM]
Cc1noc(C)c1NC(=O)N(C)C[C@@H]1Oc2ccc(NS(=O)(=O)c3ccccc3)cc2CC(=O)N([C@H](C)CO)C[C@H]1C | 16 | nt | nt | nt | nt | 4[16.7 µM]
CCCNC(=O)N[C@H]1C=C[C@H](CC(=O)NCCc2ccccc2)O[C@H]1CO | -7 | nt | nt | nt | nt | nt
O=C(NC(=S)Nc1ccc(Br)cn1)c1cccs1 | -3 | 22 | 59* | 2 | -4 | 2
CC(C)C[C@H]1COCc2cn(nn2)CC[C@@H](Cc2ccccc2)C(=O)N1 | 18 | nt | nt | nt | nt | nt
CCCCOC(=O)Nc1ccc(N2CCCCC2)cc1 | nt | nt | 74* | 10 | -5 | 5
C[C@@H]1CN([C@H](C)CO)C(=O)Cc2cc(NC(=O)C3CCCCC3)ccc2O[C@@H]1CN(C)Cc1ccc(Cl)c(Cl)c1 | -9 | nt | nt | nt | nt | -25[16.7 µM]
CCCNC(=O)N1CC2(CCN(Cc3ccncc3)CC2)c2c(n(C)c3cc(OC)ccc23)[C@@H]1CO | -11 | nt | nt | nt | nt | nt
Cc1cccc(S(=O)(=O)N2C[C@H](O)COC[C@@H]3O[C@@H](CC(=O)NCCCN4CCOCC4)CC[C@H]32)c1 | 8 | nt | nt | nt | nt | 1[16.7 µM]
O=C(CC1CC1)N1CC2(C1)[C@H](c1ccccc1)[C@H](CO)N2C(=O)c1ccccn1 | 2 | nt | nt | nt | nt | nt
Cc1ccccc1CN(C)Cc1cc(=O)oc2c(C)c(C)ccc12 | 93* | 14 | -6 | -2 | 7 | nt
OCCCNc1nc(-c2ccccc2)c2cc(Br)ccc2n1 | 55* | 1 | -2 | -10 | 5 | nt
Cc1ccc(NC(=O)c2ccc(S(=O)(=O)N3CCOCC3)cc2)nc1 | nt | 1 | nt | 0 | 7 | 216*
CNC(=O)C1CC(=O)N(c2ccc(OCC(=O)Nc3ccccc3)cc2)C1 (stereo not drawn) | 55* | -3 | 2 | 3 | 6 | -5
SMILES | INS-1E GSIS act | MITF act | Wnt act | NSD2 HMT inh | DYRK1A inh | miR-122 sensor
Cc1cccc(N=c2oc3cc(O)ccc3cc2C(N)=O)c1 | nt | 41 | 40* | 9 | -6 | 1
CC(C)CNS(=O)(=O)c1cc(C(=O)OCC(=O)N(C)C2CCS(=O)(=O)C2)c(Cl)cc1Cl (stereo not drawn) | -12 | -1 | 53* | -3 | -1 | 0
CC12CN(C(=O)c3ccccc3Br)CC(C)(CN(C(=O)c3ccccc3Br)C1)C2=O | -6 | nt | 41* | 6 | nt | -1
CN(C)CC#Cc1ccc([C@@H]2[C@@H](CO)N3C(=O)CN(C(=O)c4cccnc4)C[C@@H]23)cc1 | -3 | nt | nt | nt | nt | nt
O=C(N[C@H]1CC[C@@H](CCNS(=O)(=O)Cc2ccccc2)O[C@H]1CO)c1cnccn1 | 7 | nt | nt | nt | nt | 27[16.7 µM]
COc1ccc(C(=O)c2cnc[nH]2)cc1OC | 70* | -5 | 0 | nt | 15 | -3
COc1ccccc1-c1ccc([C@@H]2[C@@H](CO)N3CCCCN(C(=O)CN4CCOCC4)C[C@@H]23)cc1 | 1 | nt | nt | nt | nt | 6[16.7 µM]
NC(=O)C1CCN(c2cc(Cl)nc(N)n2)CC1 | 17 | 0 | -11 | 38 | 3 | 4
Cc1ccccc1C(=O)Nc1ccc(Br)cn1 | 8 | 96* | nt | -1 | 6 | 9
CCN(CC)c1cc(Cl)c2nonc2c1N | 2 | 2 | 0 | 8 | -7 | nt
Cc1cc(NC(=O)c2ccc(-c3ccccc3[N+](=O)[O-])o2)no1 | 6 | nt | -3 | -1 | -3 | 0
COc1ccc(S(=O)(=O)N(C)C[C@H]2Oc3ccc(NC(=O)Nc4ccc(C(F)(F)F)cc4)cc3C(=O)N([C@H](C)CO)C[C@H]2C)cc1 | -1 | nt | nt | nt | nt | 136*[16.7 µM]
C[C@@H](CO)NC(=O)c1ccc2c3n(nc2c1)-c1ccccc1CO3 | 7 | 6 | 9 | nt | 14 | -6
C[C@@H]1CN([C@H](C)CO)C(=O)c2cccc(NC(=O)Nc3ccccc3)c2O[C@H]1CN(C)Cc1ccc(C(F)(F)F)cc1 | -10 | nt | nt | nt | nt | 107*[16.7 µM]
Cc1cc(NC(=O)c2cc3cccc([N+](=O)[O-])c3[nH]2)ccc1F | nt | 53 | 41* | 3 | -5 | nt
CCN(CC)CCC/C(=N\O)C(O)(c1ccccc1)c1ccccc1 | -14 | 6 | -1 | 2 | 5 | nt
Oc1ccccc1C=NN=Cc1c(O)ccc2ccccc12 | nt | 29 | 48* | -2 | -4 | nt
O=C(Nc1nc2ccccc2s1)Nc1ccc(F)cc1F | 21 | nt | 38* | -2 | -7 | nt
CCc1ccc(N=C2NC(=O)/C(=C/c3cc(OC)c(O)c(OC)c3)S2)cc1 | 10 | nt | -1 | -1 | -4 | nt
CC(C)(C)c1cc(-c2n[nH]c(=S)n2-c2ccccc2F)n[nH]1 | -14 | nt | 34* | 0 | 20 | 0
C[C@H](CO)N1C[C@H](C)[C@H](CN(C)C(=O)c2cccc(F)c2)Oc2cc(-c3ccncc3)ccc2S1(=O)=O | 25 | nt | nt | nt | nt | 3[16.7 µM]
CN1C(=O)c2cc(NC(=O)c3cccs3)ccc2OC[C@@H]2O[C@@H](CC(=O)NCC(F)(F)F)CC[C@H]21 | 1 | nt | nt | nt | nt | -33[16.7 µM]
Cc1ccc2cc(NC(=O)c3cccc(F)c3)ccc2n1 | nt | nt | 50* | 18 | nt | 4
